Assay outcomes from PubChem BioAssay.
p-CIP stab down = p/CIP-EGFP fusion destabilizers, primary screen, fluorescence, F442A cells; 290,000 tested, 0.01% active; AID 1984, 2009; 16 h; Q05BA5; decrease of EGFP signal, % at 10 µM;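 active = EGFP signal decrease of at least 30% at 10 µM or well 3 SD below plate mean, unless failing retest; inactive = the rest, including hits failing retest or dose response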
SUMO HTRF inh = inhibitors of in vitro SUMOylation cascade, primary screen, biochemical, HTRF, uHTS. SUMO-conjugating enzyme UBC9 (Homo sapiens), P63279. HTRF SUMOylation assay, SAE1/SAE2 + UBC9. inhibition, % at 35 µM. 290,000 tested, 0.36% active; in the data active = inhibition above about 50%, passing the limit was not always enough
Target sequence (P63279 whole entry, looked up): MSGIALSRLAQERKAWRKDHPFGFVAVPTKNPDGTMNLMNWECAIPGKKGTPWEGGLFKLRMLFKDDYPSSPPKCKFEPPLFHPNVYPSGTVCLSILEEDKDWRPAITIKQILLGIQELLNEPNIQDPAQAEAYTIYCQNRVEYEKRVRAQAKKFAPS
PHOSPHO1 inh = PubChem AID 1565. Phosphoethanolamine/phosphocholine phosphatase (Homo sapiens), Q8TCT1. recombinant PHOSPHO1, absorbance phosphatase assay. inhibition, % at 13.3 µM. 290,000 tested, 1.1% active; in the data active = inhibition above about 60%
Target sequence (Q8TCT1 whole entry, looked up): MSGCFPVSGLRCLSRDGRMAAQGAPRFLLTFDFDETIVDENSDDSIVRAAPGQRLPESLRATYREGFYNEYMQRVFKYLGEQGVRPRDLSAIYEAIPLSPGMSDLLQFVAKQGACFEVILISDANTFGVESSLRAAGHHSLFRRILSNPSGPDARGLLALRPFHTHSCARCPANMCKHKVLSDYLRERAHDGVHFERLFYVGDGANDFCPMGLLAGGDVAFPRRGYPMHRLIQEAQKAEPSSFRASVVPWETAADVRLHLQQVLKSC
NadD block = inhibitors of S. aureus NadD, primary screen, biochemical, colorimetric, uHTS. Nicotinate-nucleotide adenylyltransferase NadD (Staphylococcus aureus N315). purified NadD enzyme, colorimetric absorbance read-out. inhibition, % at 20 µM. 360,000 tested, 0.78% active. AID 602399, 2012; in the data active = inhibition above about 26%
NadD inh conf = inhibitors of S. aureus NadD, confirmation, biochemical, colorimetric, single concentration; shares compounds with NadD block; 2,000 tested, 13% active; purified S. aureus NadD, colorimetric enzyme assay; inhibition, % at 20 µM; in the data active = inhibition mostly above about 42%, no sharp cut-off; inactive = mostly below about 42%
The depositor's hits bear a star; . = no result given. Only some compounds are listed: those with a hit (about 1.8% of all), similar ones and a draw of the others.

SMILES	p-CIP stab down	SUMO HTRF inh	PHOSPHO1 inh	NadD block	NadD inh conf
O=S(=O)(Nc1cccc(-c2ccc(N3CCCCCC3)nn2)c1)c1ccc(C(F)(F)F)cc1	-4	-1	11	36*	23
CCCN(CCC)S(=O)(=O)c1ccc(C(=O)NNc2nc(-c3ccccc3)c3cc(Br)ccc3n2)cc1	-10	-19	-6	36*	3
O=C(CN1C(=O)NC(Cc2c[nH]c3ccccc23)C1=O)Nc1ccc(Br)cc1F (centres undefined)	.	.	.	-3	.
Cn1c(CNC(=O)c2ccc(Cl)c(Cl)c2)nnc1SCC(=O)Nc1sc2c(c1C#N)CCCC2	-2	16	31	45*	9
CCc1ccc(C(=O)COC(=O)c2cccc(N3C(=O)c4c(C)nc5ccccc5c4C3=O)c2)cc1	9	3	6	36*	3
Nc1ccn(CCCNC2CCN(Cc3ccccc3)CC2)c(=O)n1	.	.	.	1	.
CCN(CC)C(=O)[C@H]1C[C@H](CC(=O)NCCc2ccccn2)C(=O)N2CCc3c([nH]c4ccc(Cl)cc34)[C@]12C	.	.	.	3	.
S=c1[nH]nc(-c2ccc(Br)cc2)n1-c1ccc(Br)cc1	-10	5	-97	13	.
N#CCC(=O)N/N=C/c1c2ccccc2cc2ccccc12	-5	3	6	-3	.
COc1ccc(NS(=O)(=O)c2ccc(O)c(NC(=O)c3cc4c(C)nn(-c5ccc(F)cc5)c4s3)c2)cc1	4	82*	2	47*	40
COc1ncnc2c1ncn2CCCNCC(C)c1ccccc1 (centres undefined)	.	.	.	12	.
O=C(COC(=O)c1ccco1)NCc1ccc2c(c1)OCO2	-6	-2	37	-3	.
Cc1cc(Cl)ccc1OCC(=O)Nn1c(C)ccc1C	-3	5	-15	41*	4
Cc1csc(NC(=O)CSc2nnc(NC(=O)COc3ccc(Cl)cc3)s2)n1	-3	2	9	35*	13
COc1ccc(-c2ccc(-c3nc4c(c(=O)[nH]c(=O)n4Cc4ccccc4)n3C)o2)c([N+](=O)[O-])c1	1	8	1	52*	9
COCc1cccc(-c2csc(C(C)(O)c3ccccc3)n2)c1 (centres undefined)	.	.	.	-1	.
O=C(NNc1nc2ccc(Cl)cc2s1)c1cc(-c2cccs2)nc2ccccc12	0	26	-11	44*	48*
COc1ccc(C2=C(C=Nc3c(C)n(C)n(-c4ccccc4)c3=O)C(c3ccccc3C)c3ccccc3O2)cc1OC (centres undefined)	-19	11	3	34*	12
Cc1sc2nc(COC(=O)c3cccc(S(=O)(=O)N(C)c4ccccc4)c3)[nH]c(=O)c2c1C	-25	21	8	37*	4
CC1CCCCc2nc3c(c(=O)n21)CCCC3 (centres undefined)	.	.	.	7	.
Cc1cccc(NC(=S)NC(=O)c2cc(-c3ccccc3)nc3ccccc23)c1	-1	17	6	24	.
COCCn1c(=NC(=O)c2cc(-c3cccs3)nc3ccccc23)sc2cc(S(N)(=O)=O)ccc21	-19	-35	-10	52*	57*
C[C@@H](C(=O)Nc1cc(C(F)(F)F)ccc1N1CCOCC1)N1C(=O)C2CC=CCC2C1=O (some centres undefined)	.	.	.	-1	.
C#CCOCCOCCOCCNc1nc(N2CCN(C(=O)CCCCCCCCCCNC(=O)[C@@H](CCC(=O)O)n3cc(CCCCCN)nn3)CC2)nc(N2CCN(C(=O)CCCCCCCCCCNC(=O)[C@H](CO)n3cc(CCCCCN)nn3)CC2)n1	.	.	.	0	.
CCN(CC)C(=O)c1sc2nc(-c3cccs3)cc(-c3cccs3)c2c1N	2	24	8	73*	8
SMILES	p-CIP stab down	SUMO HTRF inh	PHOSPHO1 inh	NadD block	NadD inh conf
Cc1sc2nc(-c3ccccc3)oc(=O)c2c1C	7	2	5	2	.
O=C1NC[C@@H](CCCCN2C[C@H](Cc3ccccc3)N(Cc3ccccc3)C(=O)C2=O)N(CCc2ccccc2)C1=O	.	.	.	17	.
COc1ccc(NC(=O)c2cccc(N3C(=O)c4cccc([N+](=O)[O-])c4C3=O)c2)cc1	-20	16	14	3	.
O=C(CNc1cccc2ccccc12)N/N=C/c1ccccn1	7	77	24	48*	1
Cc1cc(-c2cc(C(=O)O)c3ccccc3n2)c(C)s1	-15	25	24	58*	13
Cc1cc2nc(/C=C/c3nc4cc(C)c(C)cc4[nH]3)[nH]c2cc1C	3	30	47	31*	-17
C=CCN(CC=C)S(=O)(=O)c1ccc(NC(=S)NC(=O)/C=C/c2ccc(C)cc2)cc1	2	-10	-2	-4	.
CCN1c2ccccc2NC2C1C(C(C)=O)C(=O)N2c1ccc(Cl)cc1 (centres undefined)	-33	22	-10	37*	5
COC(=O)CSc1nc2ccccn2c(=O)c1C=O	-11	-7	-1	3	.
O=c1/c(=C\c2ccc(O)cc2)sc2n1C(c1ccccc1)C(c1ccccc1)=NN=2 (centres undefined)	-98	-7	0	39*	57*
Cc1cc(/C=C2/C(=O)NN(c3ccccc3)C2=O)c(C)n1-c1ccc(O)cc1	-2	-3	18	4	.
CCCNC(=O)C1(C)CCCN(C(=O)c2ccc3snnc3c2)C1 (centres undefined)	.	.	.	2	.
Nc1ncnc2c1ncn2[C@@H]1O[C@H](C(=O)Nc2cc(C(F)(F)F)cc(C(F)(F)F)c2)[C@@H](O)[C@H]1O	.	.	.	-1	.
O=C(N[C@@H]1C/C=C\C[C@@H](CC(=O)N(CCO)Cc2ccccc2)C(=O)N[C@@H](c2ccccc2)COC1=O)OCC1c2ccccc2-c2ccccc21	.	.	.	17	.
Cc1cccc2sc(NNC(=O)c3cc(=O)c4ccccc4o3)nc12	-11	-49	-56	45*	60*
CCNc1ccc(Br)cc(C(=O)/C=C/c2ccc3c(c2)OCO3)c1=O	-3	22	24	52*	25
CCOC(=O)c1c(S(=O)(=O)Nc2ccccc2OCC)c(C)n(C)c1C	-10	-5	12	-2	.
COc1ccc(CCNC(=O)c2cc(C(=O)c3cc(C)ccc3O)cn(CCc3ccc(OC)cc3)c2=O)cc1	-11	7	-10	-2	.
Cc1cccc(-n2nc3c(c2NC(=O)c2ccco2)CSC3)c1C	-2	22	39	44*	73*
COc1ccc(-c2[nH]n(-c3ccc([N+](=O)[O-])cc3)c(=O)c2C=NCc2ccc(F)cc2)cc1	6	5	-19	9	.
O=C(Nc1ccc(-c2csc(Nc3ccc(Cl)cc3)n2)cc1)c1cc([N+](=O)[O-])cc(C(F)(F)F)c1	6	-18	31	43*	8
Cc1cccc(-n2nnnc2SCC(=O)NCC2CCCO2)c1 (centres undefined)	-10	30	10	-9	.
Cc1ccc(-c2c[nH]c(=S)n2-c2ccccc2)cc1	-3	11	45	13	.
COc1cc(OC)cc(C(=O)Nc2ccccc2-c2nnn(CC(=O)Nc3cc(C)on3)n2)c1	-1	21	32	4	.
